Assay outcomes: PubChem, several laboratories
Hits are enriched below; roughly 2.8% of the tested compounds scored in any of these assays.
LGR2 inh – inhibitors of bursicon-induced LGR2 CRE-luciferase signal, primary screen, cell-based, HEK293, CRE-luciferase reporter, bursicon stimulation; Drosophila bursicon receptor LGR2 (rickets); bursicon-stimulated, 4 h; inhibition, % at 9.99 µM; 0.35% of 380,000 active; AID 720647, 2013;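 active = drop in luminescence signal, shown as inhibition above about 50% in the replicate tests, limit read from the data, passing the limit was not always enough; inconclusive = probably only some replicates passing the limit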;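 note: agonist challenge used bursicon conditioned medium at about half maximal strength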
TWEAK Fn14 block – inhibitors of TWEAK-Fn14 signaling, primary screen, luciferase reporter cells, uHTS | TWEAK-stimulated Fn14 reporter cells, luciferase luminescence, 8 h | inhibition, % at 10 µM | 2% of 360,000 active; in the data active = inhibition above about 50%
PAX8 inh HTS – inhibitors of PAX8-driven TPO luciferase reporter, primary screen, RMG-I cells, single concentration | SteadyGlo, 24 h | inhibition, % at 12.6 µM | 1.2% of 360,000 active | AID 652154, 2013;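 active = mean replicate inhibition at least 60% with every replicate also reaching 60%; inconclusive = only one of the two criteria is met; inactive = mean below 60% and not all replicates reaching 60%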;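 note: luciferase light reporting Pax8 driven TPO promoter activity; plate controls were median of neutral control wells for no effect and mitoxantrone controls for full effect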
TROY signal inh – inhibitors of TROY-driven NF-kB signaling, primary screen, Q293 LMP1-TROYcd cells, NF-kB luciferase, uHTS. Q293 LMP1-TROYcd NF-kB luciferase reporter, 4 h. AID 1347056, 2019. inhibition, % at 10 µM. 0.98% of 360,000 active;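 active = compounds whose plate-normalised and pattern-corrected inhibition of the luciferase reporter signal at the single screening dose is 50% or more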
EWS-Fli inh – EWS/Fli-driven NR0B1 reporter inhibitors, primary screen, A673 cells, NR0B1 luciferase, luminescence, MLPCN library; viability-normalised; inhibition, % at 12.6 µM; 0.67% of 350,000 active; AID 651661, 2012;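 active = mean inhibition of at least 50% after viability correction, with every replicate also passing that limit; inconclusive = mean reaches 50% but only one of two replicates passes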;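 note: firefly luciferase signal divided by Alamar Blue viability fluorescence both relative to DMSO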
DNA binder FP – DNA binders by acridine orange displacement, dose response, counter-screen for EWS/Fli inhibitor project, biochemical, fluorescence polarization, cherry-pick. shares compounds with EWS-Fli inh. salmon sperm DNA acridine orange fluorescence polarization. 2% of 640 active. AC35, µM (highest dose often 68 µM), for inactives: top-dose activity change, negative = DNA binding;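 active = fitted curve reaches a 35% signal fall AC35 below twice the sample's top valid tested dose, actives reach about 48 µM in these data; inactive = the rest, including activity in the rising direction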;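 note: lower polarization ratio signals compound binding to DNA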
* marks the source's active call; other numbers are inactive results; ? = inconclusive; / = no result given.

SMILES	LGR2 inh	TWEAK Fn14 block	PAX8 inh HTS	TROY signal inh	EWS-Fli inh	DNA binder FP
C[C@H](CO)N1C[C@H](C)[C@H](CN(C)Cc2cccc(F)c2)Oc2ncc(C#CCc3ccccc3)cc2C1=O	-1	/	/	/	12	/
C[C@@H]1CN([C@@H](C)CO)C(=O)c2cc(NC(=O)c3ccccc3)ccc2O[C@@H](C)CCCCO[C@H]1CN(C)C(=O)Nc1cccc2ccccc12	26	/	1	/	71*	5%
CC(=O)c1ccc(N(C(=O)Cn2nnc3ccccc32)C(C(=O)NCc2ccccc2)c2ccccn2)cc1 (stereo not given)	-5	-1	-20	-37	62*	-6%
CCC1C/C(=C\c2cc(OC)c(OC)cc2OC)C(=O)/C(=C/c2cc(OC)c(OC)cc2OC)C1 (stereo not given)	/	26	/	12	/	/
CO[C@H]1CN(C)C(=O)c2cc(NC(=O)Nc3ccccc3)ccc2OC[C@H](C)N(C(=O)CN(C)C)C[C@@H]1C	15	/	/	/	-2	/
O=C(CN1C(=O)c2ccccc2S1(=O)=O)c1ccc(F)cc1	74*	91*	55	73*	66*	-6%
Cc1cccc(C(=O)N2CCCCCC2)c1	5	20	/	0	/	/
C[C@H](CO)N1C[C@H](C)[C@H](CN(C)Cc2ccc(C(=O)Nc3ccccc3N)cc2)Oc2ccc(N(C)C)cc2CC1=O	-9	/	32	/	67*	1%
CCc1ccc(/C=C2\SC(=S)N(CCCC(=O)NCCCN3CCOCC3)C2=O)cc1	-28	-27	62*	18	85*	0%
C[C@@H]1CCCCO[C@H](CN(C)Cc2ccc(C(=O)Nc3ccccc3N)cc2)[C@@H](C)CN([C@H](C)CO)C(=O)c2cc(NS(=O)(=O)c3ccc(F)cc3)ccc2O1	-8	/	52	/	61*	-10%
CN1CCN(C(=O)C2=C[C@@H](C3CC3)C[C@@H](OCCCCO)O2)CC1	/	/	/	/	-7	/
COc1ccccc1C(=O)Nc1ccc2c(c1)OC[C@@H](C)N(CC1CC1)C[C@@H](C)[C@H](OC)CN(C)C2=O	6	/	/	/	-10	/
CC(=O)c1ccc(N=Nc2ccc(C)cc2)cc1	73*	68*	-81	61*	52*	-14%
O=C(Cc1ccccc1)Nc1cccnc1	-2	-9	4	21	11	/
C[C@@H]1CN([C@H](C)CO)C(=O)c2cc(NS(=O)(=O)c3ccccc3)ccc2O[C@@H](C)CCCCO[C@@H]1CN(C)S(=O)(=O)c1ccc(Cl)cc1	8	/	52	/	0	/
COc1ccc(NC(=S)N=Nc2c(O)[nH]c3ccccc23)cc1	-16	28	5	-64	56*	-11%
C[C@@H]1CN([C@H](C)CO)S(=O)(=O)c2ccc(C#CC3CC3)cc2O[C@@H]1CN(C)Cc1ccccc1F	26	/	/	/	61*	-10%
C[C@@H]1CN([C@H](C)CO)C(=O)c2cc(C#CCc3ccccc3)cnc2O[C@@H]1CN(C)Cc1cccc(F)c1	14	/	/	/	56*	-7%
CC(C)=CCC/C(C)=C/CN1C(=O)N(c2ccc(F)cc2)[C@H]2C[C@@H](c3ccccc3)[C@@H](C)[C@@H](C(=O)N3CCOCC3)C[C@H]21	23	/	101*	/	52*	3%
O=C1C(=O)N(CCS(=O)(=O)c2ccccc2)c2ccc(Cl)cc21	1	-1	20	3	57*	-9%
S=c1[nH]nc(-c2ccc(Cl)cc2Cl)n1-c1ccc2c(c1)OCCO2	/	-23	-20	-27	-6	/
C[C@@H]1CN([C@@H](C)CO)C(=O)Cc2cc(NC(=O)Nc3ccc(C(F)(F)F)cc3)ccc2O[C@@H]1CN(C)Cc1ccc(C(=O)Nc2ccccc2N)cc1	-21	/	/	/	55*	-4%
COc1ccccc1NC(=O)N1[C@@H]2CNC[C@H]1[C@@H]2c1ccc(-c2ccc(C#N)cc2)cc1	19	/	-5	/	54*	-16%
CCc1ccc2oc(C(=O)N3CCN(c4ccccc4OC)CC3)cc(=O)c2c1	-4	-12	20	1	56*	-4%
O=c1cc(O)c2sc3nc(-c4ccccc4)cc(C(F)(F)F)c3c2[nH]1	15	2	14	-10	/	/
SMILES	LGR2 inh	TWEAK Fn14 block	PAX8 inh HTS	TROY signal inh	EWS-Fli inh	DNA binder FP
O=C(O)CN1C(=O)/C(=C\c2ccccc2OCc2ccc(Cl)cc2Cl)SC1=S	-12	97*	2	80*	59*	-6%
CN(C)C(=O)C[C@H]1CC[C@@H]2[C@H](COC[C@H](O)CN2CC2CCOCC2)O1	-14	/	-2	/	-10	/
Cc1ccc(C(=O)NCc2ccc3c(c2)OCO3)c(Cl)c1	-53	-11	-34	-51	-22	/
O=S(=O)(N[C@H]1CC[C@H](CCn2cc(-c3cccc(F)c3)nn2)O[C@@H]1CO)c1ccc(Cl)cc1	12	/	29	/	13	/
C[C@H]1CN([C@@H](C)CO)C(=O)c2ccccc2-c2ccccc2CO[C@@H]1CN(C)S(=O)(=O)c1cn(C)cn1	0	/	-3	/	0	/
COc1ccc(C=C2CCc3ccccc3C2=O)cc1	4	94*	-96	61*	70*	2%
COc1ccc(C(=O)Nc2cccc(C(=O)N/N=C/c3ccc(OC)cc3OC)c2)cc1	-4	22	40	-26	54*	8%
Cc1ccc(/C=N/Nc2ccnc3cc(Cl)ccc23)c(C)c1	/	19	11	41	76*	-8%
CNC(=O)C[C@@H]1CC[C@H]2[C@@H](COC[C@@H](O)CN2C(=O)c2ccc3c(c2)OCO3)O1	-5	/	/	/	/	/
COCC(=O)Nc1ccc2c(c1)[C@H]1C[C@H](CC(=O)NCc3cc(F)ccc3F)O[C@H](CO)[C@H]1O2	1	/	8	/	-4	/
CC(C)Oc1ccc(Br)cc1C(=O)N/N=C/c1c[nH]c2ccccc12	-9	13	-14	7	53*	-1%
C[C@@H]1CCCCO[C@H](CN(C)S(=O)(=O)c2cn(C)cn2)[C@H](C)CN([C@@H](C)CO)C(=O)c2cc(NC(=O)CCCN(C)C)ccc2O1	13	/	-3	/	-19	/
CCC(=O)N(C)C[C@H]1Oc2cc(-c3ccc(F)cc3)ccc2S(=O)(=O)N([C@H](C)CO)C[C@@H]1C	8	/	/	/	9	/
C[C@H](CO)N1C[C@H](C)[C@@H](CN(C)S(=O)(=O)c2ccc(F)cc2)Oc2cc(C#Cc3ccc(F)cc3)ccc2S1(=O)=O	-5	/	/	/	19	/
COC(=O)C[C@@H]1CC[C@@H]2[C@@H](COc3ccc(NC(=O)Nc4ccccc4C)cc3C(=O)N2C)O1	-5	/	13	/	66*	-13%
C[C@@H]1CN([C@@H](C)CO)S(=O)(=O)c2ccc(C#CC(C)(C)O)cc2O[C@@H]1CN(C)Cc1ccc(-c2ccccc2)cc1	30	/	/	/	30	/
C[C@@H]1CN([C@H](C)CO)C(=O)Cc2cc(NC(=O)NC3CCCCC3)ccc2O[C@H]1CN(C)S(=O)(=O)c1ccc(F)cc1	-8	/	-2	/	-5	/
C[C@@H]1CN([C@@H](C)CO)C(=O)c2cc(NS(=O)(=O)c3ccc(Cl)cc3)ccc2O[C@@H](C)CCCCO[C@@H]1CN(C)Cc1ccc(C(F)(F)F)cc1	19	/	-16	/	9	/
Nc1ncn([C@@H]2O[C@H](CO)[C@@H](O)[C@H]2O)c(=O)n1	?	72*	21	28	62*	8%
Cc1ccc(S(=O)(=O)Nc2ccc3c(c2)CC(=O)N([C@@H](C)CO)C[C@@H](C)[C@@H](CN(C)C(=O)Nc2ccc(F)cc2)O3)cc1	-3	/	6	/	7	/
CC(C)NC(=O)Nc1ccc2c(c1)CC(=O)N([C@H](C)CO)C[C@@H](C)[C@H](CN(C)Cc1ccc(Cl)c(Cl)c1)O2	28	/	-6	/	/	/
CCCNC(=O)N1CC2(C1)[C@H](c1ccccc1)[C@@H](CO)N2Cc1ccc(Cl)cc1	-18	/	/	/	0	/
Nc1nc(=S)c2ncn([C@@H]3O[C@H](CO)[C@@H](O)[C@H]3O)c2[nH]1	-5	13	97*	15	53*	-13%
